The record followed here is article PMC5540273 (PLoS ONE, 2017).

What all share (conditions): concentration: 1 μM, replicates: in singlicate; n = 1
The subject of experiment [1] is DAPK2.
The test system of experiment [2] is DAPK3.
In experiment [3] the test system is T1, DCAMKL1.
T1 construct: gene DCLK1

For experiment [4], the system named is T2, DCAMKL2.
T2 construct: gene DCLK2

Experiment [5] relates to T3, DCAMKL3.
T3 construct: gene DCLK3

Experiment [6] relates to DDR1.
The subject of experiment [7] is DDR2.
In experiment [8] the test system is T4, DLK.
T4 construct: gene MAP3K12

The subject of experiment [9] is T5, DMPK2.
T5 construct: gene CDC42BPG

Experiment [10] deals with DMPK.
For experiment [11], the system named is T6, DRAK1.
T6 construct: gene STK17A

For experiment [12], the system named is T7, DRAK2.
T7 construct: gene STK17B

Experiment [13] concerns DYRK1A.
For experiment [14], the system named is DYRK1B.
For experiment [15], the system named is DYRK2.
Experiment [16] has as its system EGFR.
For experiment [17], the system named is EIF2AK1.
Experiment [18] concerns EPHA1.
For experiment [19], the system named is EPHA2.
The test system of experiment [20] is EPHA3.
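Further: KINOMEscan kinase panel screen.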

For the compound `Cl.O=C(Nc1cccc(-c2nn3ncccc3c2-c2ccnc(Nc3cccnc3)n2)c1)c1c(F)cccc1F` [GSK312879], the “%Inh” value in [1] was 27%; in [2] it was 6%; in experiment [3], 12%; in experiment [4], 0%; in experiment [5], 0%; in experiment [6] it was 94.4%. Moreover, the “%Inh” value was found to be 4% in [7]; 14% in experiment [8]; 13% in experiment [9]; 15% in experiment [10]; 1% in experiment [11]; 0% in experiment [12]. Moreover, the “%Inh” value in experiment [13] is listed as 22%; in experiment [14], 18%; in [15] it was 6%; in [16] it was 98.9%; in [17], 17%; in experiment [18], 4%. Also, the “%Inh” value in [19] stood at 0%; in [20], 2%.
Turning to `CCn1c(-c2ccccn2)nc2cnccc21` [SB-736398], the “%Inh” value in experiment [1] worked out at 0%; in experiment [2], 13%; in experiment [3] it was 5%; in experiment [4], 0%; in experiment [5], 0%; in [6], 0%. In addition, the “%Inh” value in experiment [7] is listed as 39%; in experiment [8], 53%; in [9], 0%; in experiment [10], 0%; in [11] it was 5%; in [12], 8%. Besides, the “%Inh” value stood at 19% in experiment [13]; 11% in experiment [14]; 0% in [15]; 15% in experiment [16]; 0% in experiment [17]; 21% in [18]. For the same compound, the “%Inh” value in experiment [19] is recorded as 6%; in experiment [20], 0%.
In the case of `O=C(Nc1n[nH]c2nc(-c3nccs3)c(Br)cc12)C1CC1` [SB-742251], the “%Inh” value in experiment [1] came out at 0%; in experiment [2] it was 6%; in experiment [3], 4%; in [4], 0%; in experiment [5], 0%; in [6], 0%. Moreover, the “%Inh” value in [7] was determined as 26%; in experiment [8], 34%; in experiment [9], 0%; in experiment [10], 0%; in experiment [11] it was 0%; in experiment [12], 0%. The “%Inh” value in [13] is reported as 30%; in experiment [14], 0%; in [15], 36%; in [16], 0%; in experiment [17], 1%; in experiment [18], 0%. Further, the “%Inh” value in experiment [19] and in experiment [20] was 0% each time.
Consider `O=C(Nc1n[nH]c2cc(-c3cccc(F)c3F)ccc12)C1CC1` [SB-733894], for which the “%Inh” value in [1] is recorded as 24%; in [2] it was 35%; in experiment [3] it was 21%; in experiment [4], 0%; in experiment [5], 0%; in experiment [6], 0%. Moreover, the “%Inh” value in [7], in experiment [8], in [9], in experiment [10], in experiment [11] and in experiment [12] was 0% throughout. The “%Inh” value came out at 2% in experiment [13]; 0% in experiment [14]; 14% in experiment [15]; 12% in experiment [16]; 23% in [17]; 13% in [18]. The “%Inh” value is recorded as 16% in [19] and 18% in experiment [20].
On to `COC(=O)c1c(-c2ccccc2)c2cc(C(=O)O)ccc2c(=O)n1Cc1ccccc1`, for which the “%Inh” value in experiment [1] worked out at 0%; in experiment [2], 0%; in experiment [3], 5%; in [4], 4%; in [5] it was 26%; in [6], 92.6%. The “%Inh” value in experiment [7] is recorded as 63%; in experiment [8], 0%; in [9] it was 0%; in [10] it was 12%; in [11], 0%; in experiment [12] it was 0%. Further, the “%Inh” value in experiment [13] came to 7%; in experiment [14], 32%; in [15] it was 0%; in experiment [16], 0%; in experiment [17], 0%; in experiment [18], 0%. Besides, the “%Inh” value in experiment [19] is listed as 3%; in [20] it was 15%.
Consider `COc1ccc(Nc2nccc(NCCNC(=O)Nc3ccccc3F)n2)cc1` [GSK1379901], for which the “%Inh” value in [1] was 0%; in experiment [2] it was 8%; in [3] it was 15%; in experiment [4], 0%; in experiment [5] it was 8%; in experiment [6], 11%. Further, the “%Inh” value is 0% in [7]; 0% in [8]; 0% in [9]; 0% in [10]; 2% in experiment [11]; 0% in experiment [12]. In addition, the “%Inh” value in [13] is 19%; in experiment [14], 0%; in [15], 6%; in [16] it was 20%; in experiment [17] it was 10%; in [18], 33%. For the same compound, the “%Inh” value is listed as 25% in experiment [19] and 0% in experiment [20].
Take `Fc1cc(Cl)ccc1Nc1ccnc2cc(I)ccc12` [GW551191]: the “%Inh” value in experiment [1] came to 0%; in [2] it was 9%; in [3] it was 15%; in [4] it was 0%; in [5] it was 0%; in experiment [6], 33%. Further, the “%Inh” value in [7] is given as 8%; in experiment [8], 27%; in experiment [9] it was 8%; in experiment [10], 21%; in experiment [11] it was 0%; in experiment [12], 0%. The “%Inh” value in experiment [13] amounted to 33%; in experiment [14] it was 60%; in experiment [15], 4%; in [16], 21%; in experiment [17] it was 0%; in experiment [18], 71%. Besides, the “%Inh” value in [19] is 26%; in experiment [20] it was 0%.
For `COc1ccc2nc(-c3cccc(C)n3)nc(Nc3ccncc3)c2c1` [GSK204919], the “%Inh” value in experiment [1] worked out at 0%; in [2], 22%; in [3] it was 5%; in experiment [4] it was 26%; in [5], 0%; in experiment [6], 58%. Further, the “%Inh” value amounted to 5% in [7]; 8% in experiment [8]; 91.1% in experiment [9]; 0% in [10]; 0% in experiment [11]; 0% in [12]. Also, the “%Inh” value in experiment [13] is recorded as 24%; in experiment [14], 0%; in [15], 0%; in [16], 20%; in [17] it was 0%; in experiment [18] it was 0%. The “%Inh” value amounted to 20% in experiment [19] and 0% in experiment [20].
`CS(=O)(=O)c1ccc(-c2nc3n(c2-c2ccncc2)CCC3)cc1` [SKF-105942]: the “%Inh” value in experiment [1] is on record as 0%; in [2], 22%; in [3] it was 21%; in experiment [4] it was 13%; in experiment [5], 20%; in [6] it was 0%. In addition, the “%Inh” value was determined as 7% in experiment [7]; 0% in experiment [8]; 0% in experiment [9]; 0% in experiment [10]; 0% in [11]; 0% in experiment [12]. The “%Inh” value stood at 20% in [13]; 0% in experiment [14]; 5% in [15]; 5% in experiment [16]; 13% in experiment [17]; 1% in [18]. Moreover, the “%Inh” value in experiment [19] amounted to 6%; in experiment [20], 0%.
For the compound `COc1ccc(Nc2nccc(-c3cccc(NC(=O)c4cc5cc(F)ccc5[nH]4)c3)n2)cc1` [GSK1229782], the “%Inh” value in experiment [1] was 11%; in [2], 6%; in experiment [3], 4%; in [4], 0%; in experiment [5], 4%; in experiment [6], 0%. For the same compound, the “%Inh” value is given as 39% in experiment [7]; 37% in [8]; 13% in [9]; 25% in [10]; 24% in [11]; 0% in [12]. Moreover, the “%Inh” value in experiment [13] came out at 5%; in [14], 25%; in [15], 12%; in experiment [16], 22%; in experiment [17] it was 10%; in [18], 56%. Besides, the “%Inh” value in [19] came to 9%; in experiment [20] it was 35%.
As to `COc1cc2ncnc(Nc3ccc4nc(-c5ccccc5)[nH]c4c3)c2cc1OC.Cl` [GW282450], the “%Inh” value turned out to be 15% in [1]; 13% in experiment [2]; 8% in experiment [3]; 0% in [4]; 0% in experiment [5]; 0% in [6]. In addition, the “%Inh” value in [7] is recorded as 0%; in experiment [8], 7%; in experiment [9] it was 0%; in [10], 0%; in [11], 0%; in experiment [12], 0%. Besides, the “%Inh” value came out at 13% in experiment [13]; 0% in experiment [14]; 19% in experiment [15]; 59% in [16]; 6% in [17]; 10% in experiment [18]. The “%Inh” value in experiment [19] was found to be 0%; in experiment [20], 31%.
